Calls of active or inactive are those of the source. Rule for the calls: active = hit-call score of the fitted dose curve at least 0.9, where 1 is the maximum; inactive = score below 0.9.
Tests used:
[1] = APR_HepG2_CellLoss_72hr: Apredica 72-hour HepG2 Assay for Cell Loss (AID 2282915); settings: high-content imaging
Outline: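 HepG2 cells were exposed for 72 hr to compounds at 0.39–200 uM (ten concentrations, duplicate) in 0.5% v/v final DMSO. Nuclei were stained with Hoechst 33342 after 3.7% formaldehyde fixation, imaged at 20x, and counted; fits bidirectional versus DMSO.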

[2] = APR_HepG2_P-H2AX_72hr: Apredica 72-hour HepG2 Assay for H2AX Phosphorylation (AID 2282916); settings: imaging, actives raise or lower the signal;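 note: phospho-histone H2A.x immunostain intensity per cell marking DNA damage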
Outline: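 HepG2 human liver cells were exposed for 72 hr to compounds at 0.39–200 uM (10 concentrations, duplicate per plate) in 0.5% v/v DMSO. Fixed, permeabilized cells were immunolabeled for phospho-histone H2A.x with Hoechst 33342 and imaged by HCS fluorescence; bidirectional fit versus DMSO.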

[3] = APR_HepG2_MitoMembPot_72hr: Apredica 72-hour HepG2 Assay for Mitochondrial Membrane Potential (AID 2282917); settings: imaging, actives raise or lower the signal
Outline: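 HepG2 cells exposed 72 h to compounds at 0.39–200 uM (0.5% v/v DMSO, duplicates); MitoTracker Red CMXRos 250 nM loaded 30 min before 3.7% formaldehyde fixation, imaged by HCS fluorescence. Bidirectional fit versus DMSO.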

[4] = APR_HepG2_MitoticArrest_72hr: Apredica 72-hour HepG2 Assay for Mitotic Arrest (AID 2282918); settings: high-content imaging, actives raise or lower the signal
Outline: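 High-content imaging of fixed human HepG2 cells after 72 h compound exposure (0.39–200 uM, duplicates, 0.5% DMSO); mitotic arrest scored from phospho-histone H3 and nuclear Hoechst staining relative to DMSO.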

[5] = APR_HepG2_MicrotubuleCSK_72hr: Apredica 72-hour HepG2 Assay for Microtubule CSK Stabilty (AID 2282919); settings: HepG2 microtubule cytoskeleton, high-content imaging, actives raise or lower the signal
Outline: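 HepG2 human liver cells were dosed for 72 h at ten concentrations from 0.39 to 200 uM in duplicate (0.5% v/v DMSO final). Fixed, permeabilized cells were immunostained for alpha-tubulin (Cy5) with a Hoechst counterstain and imaged at 20x.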

[6] = APR_HepG2_P-H2AX_24hr: Apredica 24-hour HepG2 Assay for H2AX Phosphorylation (AID 2282920); settings: high-content imaging, actives raise or lower the signal
Outline: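 High-content imaging of phospho-histone H2A.x immunofluorescence, nuclei counterstained with Hoechst 33342, in fixed HepG2 cells. Compounds ran 0.39–200 uM in duplicate for 24 h, final DMSO 0.5%. Signal change fitted both directions against DMSO.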

[7] = APR_HepG2_StressKinase_72hr: Apredica 72-hour HepG2 Assay for Stress Kinase (AID 2282921); settings: HepG2 stress kinase (phospho-c-Jun) imaging, actives raise or lower the signal
Outline: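 Cells were exposed for 72 h to ten concentrations (0.39–200 uM, duplicate) at 0.5% v/v DMSO final, then fixed with 3.7% formaldehyde, permeabilized and immunostained for phospho-c-Jun (Cy3 secondary) with Hoechst nuclear counterstain.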

[8] = APR_HepG2_StressKinase_24hr: Apredica 24-hour HepG2 Assay for Stress Kinase (AID 2282922); settings: HepG2 stress kinase (phospho-c-Jun) imaging, actives raise or lower the signal
Outline: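 HepG2 cells exposed 24 hr to compound at 0.39–200 uM (10 concentrations, duplicate), 0.5% v/v DMSO final. Fixed in 3.7% formaldehyde, permeabilized with Triton X-100, immunolabeled for phospho-c-Jun with Hoechst 33342; HCS fluorescence imaging, bidirectional fit versus DMSO.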

[9] = APR_HepG2_p53Act_72hr: Apredica 72-hour HepG2 Assay for p53 Activation (AID 2282923); settings: high-content imaging, actives raise or lower the signal;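 note: average cellular p53 protein immunofluorescence intensity in HepG2 cells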
Outline: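 Cells were dosed for 72 hr with compounds at 0.39–200 uM in duplicate (final DMSO 0.5% v/v), then fixed in 3.7% formaldehyde, permeabilized with Triton X-100 and immunostained for p53 (Cy5) with Hoechst 33342 nuclear counterstain.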

[10] = APR_HepG2_MitoMass_72hr: Apredica 72-hour HepG2 Assay for Mitochondrial Mass (AID 2282924); settings: high-content imaging, actives raise or lower the signal;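 note: MitoTracker Red CMXRos stain intensity per cell imaged as mitochondrial mass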
Outline: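 HepG2 cells were exposed for 72 hr to compounds at 0.39–200 uM (ten concentrations, duplicate, 0.5% v/v DMSO final). Live cells were stained with 250 nM MitoTracker Red CMXRos for 30 min, then fixed in 3.7% formaldehyde and imaged by HCS fluorescence.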

[11] = APR_HepG2_NuclearSize_72hr: Apredica 72-hour HepG2 Assay for Nuclear Size (AID 2282925); settings: high-content imaging, actives raise or lower the signal
Outline: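 HepG2 cells were exposed to compounds at ten concentrations from 0.39 to 200 uM (duplicate, 0.5% DMSO final) for 72 hr. After fixation in 3.7% formaldehyde, nuclei were stained with Hoechst 33342 (2 ug/mL) and imaged at 20x.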

[12] = ATG_CRE_CIS: Attagene CIS-FACTORIAL HepG2 Assay for human cAMP Responsive Element (CRE) binding protein 3 (AID 2282926); settings: HepG2 CRE cis-reporter, Attagene multiplexed mRNA; actives raise or lower the signal
Outline: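 Multiplexed transcription-unit reporters transfected into HepG2; 24 h dosing; RT-PCR/capillary electrophoresis fluorescence read-out; bidirectional fit vs DMSO.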

[13] = target: CCAAT/enhancer-binding protein beta (Homo sapiens) (UniProt P17676); assay: ATG_C_EBP_CIS: Attagene CIS-FACTORIAL HepG2 Assay for human CCAAT/Enhancer Binding Protein (C/EBP) beta (AID 2282927); settings: HepG2 Attagene cis-factorial transcription factor reporter; actives raise or lower the signal
Sequence of CCAAT/enhancer-binding protein beta (Homo sapiens) (P17676 whole entry, looked up): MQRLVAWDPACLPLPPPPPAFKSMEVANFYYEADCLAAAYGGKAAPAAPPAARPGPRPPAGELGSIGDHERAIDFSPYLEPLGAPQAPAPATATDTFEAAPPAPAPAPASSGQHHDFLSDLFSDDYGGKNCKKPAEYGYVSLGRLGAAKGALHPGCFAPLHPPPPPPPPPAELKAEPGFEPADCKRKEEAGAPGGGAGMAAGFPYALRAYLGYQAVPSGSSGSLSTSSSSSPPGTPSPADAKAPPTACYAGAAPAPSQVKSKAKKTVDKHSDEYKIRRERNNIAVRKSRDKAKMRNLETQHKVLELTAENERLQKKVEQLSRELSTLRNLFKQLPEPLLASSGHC
Outline: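 RT-PCR/capillary electrophoresis fluorescence of reporter mRNA, 24 h post-dose, in HepG2 cells carrying transfected cis-promoter reporter units. Bidirectional curve fitting against DMSO baseline captures gain or loss of signal.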

[14] = ATG_CMV_CIS: Attagene CIS-FACTORIAL HepG2 Assay for human CMV (Internal Marker) (AID 2282928); settings: HepG2 CMV promoter reporter, transcription factor profiling; actives raise or lower the signal;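 note: endpoint acts as a background internal control marker rather than a target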
Outline: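 HepG2 cells transiently transfected with multiple cis-regulated reporter units; 24 h compound exposure. Reporter mRNA quantified by RT-PCR, 6-FAM primer-extension labeling, HpaI digestion and capillary electrophoresis; bidirectional fitting against DMSO baseline.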

[15] = ATG_DR4_LXR_CIS: Attagene CIS-FACTORIAL HepG2 Assay for human Liver X Receptor (LXR), DR4 submotif (AID 2282929); settings: HepG2 Attagene DR4 cis-reporter, mRNA transcription; actives raise or lower the signal
Outline: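 HepG2 cells were transiently transfected with multiple cis-regulated reporter units and dosed for 24 hours. The DR4 reporter mRNA was quantified by RT-PCR, 6-FAM labelling and capillary electrophoresis. Bidirectional fits used DMSO as baseline.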

[16] = target: Aryl hydrocarbon receptor (Homo sapiens) (UniProt P35869); assay: ATG_Ahr_CIS: Attagene CIS-FACTORIAL HepG2 Assay for human Aryl Hydrocarbon Receptor (Ahr) (AID 2282930); settings: HepG2 AhR cis-factorial reporter transcription; actives raise or lower the signal
Sequence of Aryl hydrocarbon receptor (Homo sapiens) (P35869 whole entry, looked up): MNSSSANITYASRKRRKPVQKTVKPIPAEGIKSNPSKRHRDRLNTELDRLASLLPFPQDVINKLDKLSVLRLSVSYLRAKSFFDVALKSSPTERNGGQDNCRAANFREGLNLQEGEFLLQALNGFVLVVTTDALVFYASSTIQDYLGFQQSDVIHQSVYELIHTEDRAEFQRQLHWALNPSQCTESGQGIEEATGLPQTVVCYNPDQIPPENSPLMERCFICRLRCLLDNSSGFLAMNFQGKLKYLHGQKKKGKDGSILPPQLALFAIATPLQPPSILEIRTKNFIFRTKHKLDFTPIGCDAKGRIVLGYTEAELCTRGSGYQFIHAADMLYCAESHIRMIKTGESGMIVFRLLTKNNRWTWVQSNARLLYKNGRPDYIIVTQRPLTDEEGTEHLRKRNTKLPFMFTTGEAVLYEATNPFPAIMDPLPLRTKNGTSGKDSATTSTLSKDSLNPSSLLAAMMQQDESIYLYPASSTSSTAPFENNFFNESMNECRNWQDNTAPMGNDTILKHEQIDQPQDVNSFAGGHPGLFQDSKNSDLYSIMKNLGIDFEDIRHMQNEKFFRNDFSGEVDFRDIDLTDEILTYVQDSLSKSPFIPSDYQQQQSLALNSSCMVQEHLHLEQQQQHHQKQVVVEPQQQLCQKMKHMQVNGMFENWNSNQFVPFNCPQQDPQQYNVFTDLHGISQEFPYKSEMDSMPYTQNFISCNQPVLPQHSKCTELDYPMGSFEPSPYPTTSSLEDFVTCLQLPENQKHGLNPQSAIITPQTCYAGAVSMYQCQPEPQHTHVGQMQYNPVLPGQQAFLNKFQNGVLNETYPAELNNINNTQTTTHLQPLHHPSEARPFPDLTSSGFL
Outline: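 HepG2 cells transiently transfected with cis-element-driven multiplexed reporter transcription units; endogenous transcription factor activity measured as reporter mRNA 24 h after dosing. RT-PCR, 6-FAM labelling, HpaI digestion, capillary electrophoresis; bidirectional fitting versus DMSO baseline.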

[17] = ATG_AP_1_CIS: Attagene CIS-FACTORIAL HepG2 Assay for human Activator Protein 1 (AP-1) (AID 2282931); settings: HepG2 Attagene cis-factorial AP-1 reporter mRNA; actives raise or lower the signal
Outline: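 HepG2 cells transiently transfected with cis-element-driven reporter transcription units, dosed for 24 hours. Reporter mRNA measured by RT-PCR, 6-FAM labelling, HpaI digestion and capillary electrophoresis. Bidirectional fitting against DMSO baseline.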

[18] = ATG_AP_2_CIS: Attagene CIS-FACTORIAL HepG2 Assay for human Activator Protein 2 (AP-2) (AID 2282932); settings: HepG2 AP-2 cis-reporter, Attagene transcription factor profiling; actives raise or lower the signal
Outline: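 HepG2 cells were transiently transfected with multiple cis-promoter reporter transcription units and dosed for 24 h. Reporter mRNA was measured by RT-PCR with capillary electrophoresis fluorescence; bidirectional fits relative to DMSO baseline.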

[19] = ATG_BRE_CIS: Attagene CIS-FACTORIAL HepG2 Assay for human Bone Morphogenetic Protein (BMP) Response Element (BRE) (AID 2282933); settings: HepG2 BMP response element reporter, Attagene transcription factor profiling; actives raise or lower the signal
Outline: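 Endogenous transcription factor activity at a BMP response element was monitored in transfected HepG2 cells 24 h after dosing. Fluorescent RT-PCR products were resolved by capillary electrophoresis, and activity was fitted in both directions versus DMSO.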

[20] = target: Retinoic acid receptor alpha (Homo sapiens) (UniProt P10276); assay: ATG_DR5_RAR_CIS: Attagene CIS-FACTORIAL HepG2 Assay for human Retinoic Acid Receptor Alpha (RARE), DR5 submotif (AID 2282934); settings: HepG2 Attagene cis-factorial RARE DR5 reporter, mRNA; actives raise or lower the signal
Sequence of Retinoic acid receptor alpha (Homo sapiens) (P10276 whole entry, looked up): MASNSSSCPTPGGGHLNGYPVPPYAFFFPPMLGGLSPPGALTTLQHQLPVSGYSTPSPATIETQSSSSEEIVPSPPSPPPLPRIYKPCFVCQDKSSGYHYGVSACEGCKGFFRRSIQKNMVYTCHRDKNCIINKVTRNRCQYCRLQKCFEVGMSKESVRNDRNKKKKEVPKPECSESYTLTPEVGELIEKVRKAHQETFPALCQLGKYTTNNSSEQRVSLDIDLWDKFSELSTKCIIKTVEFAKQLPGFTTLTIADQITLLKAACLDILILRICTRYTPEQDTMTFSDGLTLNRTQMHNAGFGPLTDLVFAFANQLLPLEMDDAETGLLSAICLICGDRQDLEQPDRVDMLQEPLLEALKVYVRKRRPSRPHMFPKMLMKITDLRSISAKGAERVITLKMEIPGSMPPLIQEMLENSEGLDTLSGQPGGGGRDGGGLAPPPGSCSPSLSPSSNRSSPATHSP
Outline: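 HepG2 cells transiently transfected with multiplexed reporter units under cis (DR5 RARE) promoters, so endogenous transcription factor activity is measured. After 24 h compound exposure, reporter mRNA is quantified by RT-PCR with fluorescent labelling and capillary electrophoresis; bidirectional fitting versus DMSO.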

Measured: outcome

Cc1c(F)c(F)c(COC(=O)C2C(/C=C(\Cl)C(F)(F)F)C2(C)C)c(F)c1F (stereo not given)
inactive: [1] | [2] | [3] | [4] | [5] | [6] | [7] | [8] | [9] | [10] | [11] | [12] | [13] | [14] | [15] | [16] | [17] | [18] | [19] | [20]

COC(=O)c1ccccc1C(=O)OC
inactive: [1] | [2] | [3] | [4] | [5] | [6] | [7] | [8] | [9] | [10] | [11] | [12] | [13] | [14] | [15] | [16] | [17] | [18] | [19] | [20]

CC(Oc1ccc(Cl)cc1Cl)C(=O)O (stereo not given)
inactive: [1] | [2] | [3] | [4] | [5] | [6] | [7] | [8] | [9] | [10] | [11] | [12] | [13] | [14] | [15] | [16] | [17] | [18] | [19] | [20]
